From PubChem
Shn3 inh set2: reduces Shn3 3'UTR luciferase signal in osteoblasts | Clone20 osteoblast Shn3 3'UTR firefly luciferase, 24 h | inhibition, % at 12.5 µM | 360,000 tested, 0.52% active;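 active means mean inhibition of at least 75% with every replicate also reaching 75%; inconclusive means mean inhibition at least 75% but some replicate below; inactive means mean inhibition below 75%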
Peg3 promoter: Peg3 promoter activity inhibition | inhibition, % at 20 µM | 360,000 tested, 1.7% active | AID 588405 | HeLa PEG-Prom luciferase reporter, luminescence, overnight;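 active means inhibition of at least 50% at 20 µM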
TRPM1 prom inh: reduces MITF-dependent TRPM1 promoter luciferase signal; 330,000 tested, 0.83% active; inhibition, % at 12.5 µM; SK-MEL-5 TRPM1 promoter luciferase, 24 h;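 active means mean inhibition across replicates of 60% or more, whatever share of single replicates reaches that level; inconclusive means some that reach 60%, reason not given; inactive means mean inhibition across replicates below 60%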
HIF-2a inh: blocks HIF-2a reporter activity; 786-0 RCC cells HIF-2a reporter, luciferase luminescence, overnight; inhibition, % at 18.8 µM; 360,000 tested, 0.72% active;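 active means inhibition of the luminescence signal of 40% or more relative to plate controls, in a single-dose primary screen at 18.75 µM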
CF NFkB block: blocks PAF-induced NF-kB reporter in cystic fibrosis cells. 360,000 tested, 0.86% active. AID 588850. KKLEB NF-kB-GFP reporter, GFP fluorescence overnight. inhibition, % at 5 µM;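 active means at least 50% inhibition at 5 µM, scaled per plate between neutral and stimulator controls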;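 further: PAF is a Pseudomonas aeruginosa culture filtrate used as stimulus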
KKLEB cytotox: reduces viability of KKLEB cystic fibrosis airway cells; activity change (cytotoxicity), % at 5 µM; AID 602141; 360,000 tested, 0.36% active; KKLEB CF airway cells viability, ATPlite luminescence, overnight; active compounds read low; cells stimulated with P. aeruginosa culture filtrate;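 active means corrected activity change at or below -50% at 5 µM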
Each line names hits and unclear results; the compound was inactive in the other large screens. The list is not random: actives were taken first. Their share in the collection is about 2.7%.

COc1ccc(C2=C(N)c3ccccc3C2=O)cc1	none
O=C(C1=C(c2ccccc2)C(=O)c2ccccc2C1=O)c1ccccc1	Shn3 inh set2 93, Peg3 promoter 92, TRPM1 prom inh 64, CF NFkB block 76
COc1ccccc1C(C)Nc1nc(-c2cccnc2)nc2ccccc12 (stereo unspecified)	none
CCn1cc(/C=C(\NC(=O)c2ccccc2)C(=O)NCCCn2ccnc2)c2ccccc21	none (no result: TRPM1 prom inh)
C(=C\c1ccc2ccccc2n1)/c1ccccc1	none
CCOC(=O)C1=C(CC)Nc2ccccc2N=C1NC(=O)c1cc(C)on1	none
COCCNC(=O)CCSc1nc(-c2ccc(OC)cc2)cc(C(F)(F)F)n1	none
O=C(NNc1nc2ccc(Cl)cc2s1)c1cc(-c2cccs2)nc2ccccc12	Peg3 promoter 87
Cc1ccc(CNc2nc(NCC3CC3)nc3ccsc23)c(C)c1	Peg3 promoter 76.6 (no result: TRPM1 prom inh)
O=C(N/N=C/c1ccc([N+](=O)[O-])o1)c1ccncc1	none (no result: TRPM1 prom inh)
CCCCN1C(=O)C(CC(=O)NC(c2ccccc2)c2ccccc2)CC(C(=O)N2CCCCCC2)=C1C (stereo unspecified)	none (no result: Shn3 inh set2, Peg3 promoter, TRPM1 prom inh, CF NFkB block, KKLEB cytotox)
O=C(N/N=C\c1ccc([N+](=O)[O-])o1)C1COc2ccccc2O1 (stereo unspecified)	TRPM1 prom inh 74.8
COc1ccccc1CN(Cc1nc2ccccc2c(=O)[nH]1)S(=O)(=O)c1ccc2ccccc2c1	Peg3 promoter 58
O=C(CSCc1ccc(Cl)cc1)Nc1ccc(-c2nnc(-c3ccccc3)o2)cc1	Peg3 promoter 51
N=c1n(CCN2CCCCC2)c2ccccc2n1CC(O)c1cccc(Br)c1 (stereo unspecified)	Peg3 promoter 109.8
CCOc1ccc(OCc2cccc(C(=O)N3CCCC3)c2)cc1	none
CN(C)c1ncc(C2=C(Cl)C(=O)C(N3CCCC3)=C(Cl)C2=O)s1	Peg3 promoter 57
COCCCn1cc(CN2CC(N3CCN(C4CCN(C)CC4)CC3)CS2(=O)=O)nn1 (stereo unspecified)	none (no result: Shn3 inh set2, Peg3 promoter, TRPM1 prom inh, CF NFkB block, KKLEB cytotox)
CC(C)(C)NC(=O)C(C1CC1)n1c(=O)c(-c2ccco2)nc2ccccc21 (stereo unspecified)	none (no result: Shn3 inh set2, Peg3 promoter, TRPM1 prom inh, CF NFkB block, KKLEB cytotox)
Cc1sc2ncnc(N/N=C/c3ccccc3O)c2c1C	Shn3 inh set2 86
COc1ccc(NC2=NC(=S)N(c3ccccc3C)C23CCCCC3)cc1	none
COc1ccc(-c2nc3c(c(=O)[nH]c(=O)n3Cc3ccccc3)n2CCO)cc1	none
NC(N)=Nc1nc(-c2ccccc2)c2ccccc2n1	Peg3 promoter 57
O=C1NC[C@H](c2ccccc2)OC(=O)[C@H](Cc2ccc(F)cc2)C/C=C\C[C@H]1CC(=O)N(CCO)Cc1ccccc1	Peg3 promoter 54.1, CF NFkB block 102.5, KKLEB cytotox -86.4
CC(CN1CCCCC1)NC(=O)c1scnc1-c1ccccc1 (stereo unspecified)	none (no result: TRPM1 prom inh)
O=S(=O)(Nc1ccc(O)c2ccccc12)c1cccs1	CF NFkB block 86.5
COC1=C(N)C(=O)c2nc(-c3nc(C(=O)O)c(C)c(-c4ccc(OC)c(OC)c4O)c3N)ccc2C1=O	Shn3 inh set2 114 (no result: Peg3 promoter, TRPM1 prom inh, HIF-2a inh, CF NFkB block, KKLEB cytotox)
Cc1cc(C)c2nc(NNC(=O)c3cc(-c4cccs4)nc4ccccc34)sc2c1	Peg3 promoter 52
COc1ccc(NC(=O)Cn2c([N+](=O)[O-])cnc2C)c(OC)c1	none (no result: TRPM1 prom inh)
CS(=O)(=O)c1ccc(Nc2nc(C(N)COCc3ccccc3)cs2)cc1 (stereo unspecified)	none (no result: TRPM1 prom inh)
CC1C(=NO)C(C)C(c2ccccc2)NC1c1ccccc1 (stereo unspecified)	none
N#C/C(=N/Nc1ccc(OC(F)(F)F)cc1)C(N)=S	CF NFkB block 64
C=CCn1c(C)cc(C(=O)CN2NS(=O)(=O)c3ccccc3C2=O)c1C	none
Nc1ncnc(N)c1NC(=O)c1ccc(OCc2ccccc2)cc1	none (no result: TRPM1 prom inh)
CCOc1ccc(Cl)cc1-c1cc(C(=O)NCc2ccccc2OC)[nH]n1	none (no result: TRPM1 prom inh)
CC(C)(C(=O)N1CCC1(C)C(=O)NS(=O)(=O)c1ccccc1Cl)c1ccccc1 (stereo unspecified)	none (no result: TRPM1 prom inh)
CN1/C(=C/c2cc[n+](C)c3ccccc23)C=Cc2ccccc21	TRPM1 prom inh 83
COc1ccccc1CNc1nc(Nc2cccc(-c3cnco3)c2)c2sccc2n1	Peg3 promoter 91.4 (no result: TRPM1 prom inh)
COc1cccc(/C=C2\SC(=S)N(CCC(=O)Nc3ccc(O)cc3)C2=O)c1	none
O=C1CN(S(=O)(=O)c2cc(Br)ccc2Br)CCN1	none (no result: TRPM1 prom inh)
COc1cccc(/C=N/Nc2ncnc3c2ncn3Cc2ccccc2)c1O	Shn3 inh set2 90
CC(=O)Nc1ccc(NC2=CC(=O)c3ccccc3C2=O)cc1	none
Cc1ccc(S(=O)(=O)N2C3CCCCC3O[C@H]2CC(=O)c2cccs2)cc1 (stereo partly specified)	none (no result: Shn3 inh set2, Peg3 promoter, TRPM1 prom inh, CF NFkB block, KKLEB cytotox)
CCOc1ccc(Br)cc1C(=O)Nc1ccc(C(=O)NCC(C)C)cc1	Peg3 promoter 95.1
COc1ccc(Cl)cc1-c1cc(C(=O)N[C@H](C)c2ccccc2)[nH]n1	none (no result: TRPM1 prom inh)
COc1ccc(-c2coc3c(C(=O)NCCN(C)C)cccc23)c(C)c1	none (no result: TRPM1 prom inh)
O=C(CCN1C(=O)/C(=C/c2ccccc2Cl)SC1=S)N1CCOCC1	Peg3 promoter 76.4, CF NFkB block 72.2
CC(C)(C)c1nnc(N/N=C/c2cc(Br)ccc2O)n(N)c1=O	Shn3 inh set2 86, Peg3 promoter 73, TRPM1 prom inh 68
CCN1CCN(c2ccc(S(=O)(=O)N3CCCCC3)cc2NC(=O)/C=C/c2ccc(Cl)cc2)CC1	Peg3 promoter 85, TRPM1 prom inh 89
CCOC(=O)C1=C(C)N(CCCC(=O)O)C(=O)NC1c1ccc2ccccc2c1 (stereo unspecified)	Shn3 inh set2 86
COc1ccc(/C=N/n2c(=O)[nH]c3c([nH]c4ccc(C)cc43)c2=O)cc1CN1CCOCC1	none
O=c1[nH]c(=O)n(Cc2ccccc2)c2nc(-c3ccc(Oc4ccc(F)cc4)c([N+](=O)[O-])c3)n(CCO)c12	Peg3 promoter 63
CC(=O)N1c2ccc(S(=O)(=O)N3CCC(C(=O)N4CCN(c5cc(Cl)ccc5C)CC4)CC3)cc2CC1C (stereo unspecified)	Shn3 inh set2 89
Cn1nc(C(=O)Nc2ccc(Cl)c(S(=O)(=O)N3CCOCC3)c2)c2ccccc2c1=O	Peg3 promoter 53
Cc1ccc(C)c(NCCCCCCCC(=O)O)c1	none (no result: TRPM1 prom inh)
O=[N+]([O-])c1cc(-c2nc(-c3ccncc3)no2)ccc1Cl	Peg3 promoter 105
